# Data from publication PMC7862700, “An all-to-all approach to the identification of sequence-specific readers for epigenetic DNA modifications on cytosine”.
# Tests used:
# Test in all cases: DAPPL (digital affinity profiling via proximity ligation, sequencing); 10 mM Tris-HCl pH 7.5, 50 mM NaCl, 1 mM DTT, 4% glycerol, room temperature, 30 min; GST-TFs on glutathione beads, 16-mer random dsDNA library, 0.1% formaldehyde crosslink after washing; high values mean tight binding
# Settings in all cases: protein: recombinant; tags: N-terminal GST; dsDNA, one strand shown
# FLI1 = biological target: T1, FLI1 (Homo sapiens, UniProt Q01543 1-452)
# T1 sequence: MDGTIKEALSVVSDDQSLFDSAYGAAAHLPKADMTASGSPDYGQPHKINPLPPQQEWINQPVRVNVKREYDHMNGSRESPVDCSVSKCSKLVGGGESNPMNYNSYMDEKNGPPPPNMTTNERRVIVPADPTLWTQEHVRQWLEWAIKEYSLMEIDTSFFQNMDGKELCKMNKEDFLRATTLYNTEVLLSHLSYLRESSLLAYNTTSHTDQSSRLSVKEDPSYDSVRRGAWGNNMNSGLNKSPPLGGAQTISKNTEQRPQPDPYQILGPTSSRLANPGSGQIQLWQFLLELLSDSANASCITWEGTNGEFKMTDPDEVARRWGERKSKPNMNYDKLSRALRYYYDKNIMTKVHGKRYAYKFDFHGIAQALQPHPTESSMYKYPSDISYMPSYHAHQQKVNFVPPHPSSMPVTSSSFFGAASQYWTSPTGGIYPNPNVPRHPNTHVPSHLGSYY
# How it was run: (§1)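 GST fusions of human transcription factors were expressed in yeast and captured with glutathione beads. Once given DNA barcodes and pooled alongside a tag-only sample, they were incubated for 30 min at room temperature with 200 nmole of a random double-stranded 16-mer DNA library in Tris/NaCl/DTT/glycerol buffer, then washed, crosslinked (0.1% formaldehyde), proximity-ligated, PCR-amplified and sequenced on an Illumina NextSeq500. The binding signal of each hexamer is its read frequency for a factor divided by its frequency for the tag-only sample.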
# ELK1 = biological target: T2, ELK1 (Homo sapiens, UniProt P19419 1-428)
# T2 sequence: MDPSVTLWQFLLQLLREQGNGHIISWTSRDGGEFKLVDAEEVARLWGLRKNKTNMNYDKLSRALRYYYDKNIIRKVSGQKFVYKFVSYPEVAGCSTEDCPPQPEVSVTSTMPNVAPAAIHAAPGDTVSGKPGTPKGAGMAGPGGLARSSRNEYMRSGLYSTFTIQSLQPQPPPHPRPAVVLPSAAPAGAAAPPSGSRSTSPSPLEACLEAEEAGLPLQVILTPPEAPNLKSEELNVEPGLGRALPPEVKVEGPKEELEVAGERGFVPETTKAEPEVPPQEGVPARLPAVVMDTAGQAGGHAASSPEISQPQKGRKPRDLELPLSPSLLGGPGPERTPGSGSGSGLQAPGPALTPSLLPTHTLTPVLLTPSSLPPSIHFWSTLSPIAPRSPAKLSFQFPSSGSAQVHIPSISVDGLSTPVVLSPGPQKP
# How it was run: as §1
# GABPA = biological target: T3, GABPA (Homo sapiens, UniProt Q06546 1-454)
# T3 sequence: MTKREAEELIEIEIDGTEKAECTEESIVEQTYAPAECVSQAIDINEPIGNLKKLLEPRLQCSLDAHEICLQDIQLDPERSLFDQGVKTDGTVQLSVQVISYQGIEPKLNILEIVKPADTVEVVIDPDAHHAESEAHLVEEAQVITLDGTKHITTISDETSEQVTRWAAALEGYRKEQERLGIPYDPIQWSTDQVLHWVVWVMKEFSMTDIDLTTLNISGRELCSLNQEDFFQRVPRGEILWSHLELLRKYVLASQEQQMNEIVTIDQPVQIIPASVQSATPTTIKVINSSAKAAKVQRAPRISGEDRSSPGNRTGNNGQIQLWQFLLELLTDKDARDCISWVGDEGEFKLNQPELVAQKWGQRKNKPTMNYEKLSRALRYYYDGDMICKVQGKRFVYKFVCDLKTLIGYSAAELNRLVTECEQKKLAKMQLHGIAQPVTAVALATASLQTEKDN
# How it was run: as §1
# ERG = biological target: T4, ERG (Homo sapiens, UniProt P11308 1-479)
# T4 sequence: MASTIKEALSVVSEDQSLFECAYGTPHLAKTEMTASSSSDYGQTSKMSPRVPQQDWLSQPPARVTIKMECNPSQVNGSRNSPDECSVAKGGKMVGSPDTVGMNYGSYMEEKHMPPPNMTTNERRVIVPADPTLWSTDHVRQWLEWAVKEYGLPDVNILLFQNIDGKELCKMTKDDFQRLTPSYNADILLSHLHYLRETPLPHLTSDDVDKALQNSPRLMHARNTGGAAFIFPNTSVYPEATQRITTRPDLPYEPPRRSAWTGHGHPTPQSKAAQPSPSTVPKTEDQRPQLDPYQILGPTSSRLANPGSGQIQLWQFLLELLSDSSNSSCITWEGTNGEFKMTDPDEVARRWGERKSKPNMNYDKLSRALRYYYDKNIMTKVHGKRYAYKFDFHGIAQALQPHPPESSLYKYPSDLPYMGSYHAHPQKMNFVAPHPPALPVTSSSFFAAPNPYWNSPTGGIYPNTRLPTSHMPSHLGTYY
# How it was run: as §1
# ELF1 = ELF1 (Homo sapiens, UniProt P32519 1-619)
# ELF1, sequence (P32519 whole entry): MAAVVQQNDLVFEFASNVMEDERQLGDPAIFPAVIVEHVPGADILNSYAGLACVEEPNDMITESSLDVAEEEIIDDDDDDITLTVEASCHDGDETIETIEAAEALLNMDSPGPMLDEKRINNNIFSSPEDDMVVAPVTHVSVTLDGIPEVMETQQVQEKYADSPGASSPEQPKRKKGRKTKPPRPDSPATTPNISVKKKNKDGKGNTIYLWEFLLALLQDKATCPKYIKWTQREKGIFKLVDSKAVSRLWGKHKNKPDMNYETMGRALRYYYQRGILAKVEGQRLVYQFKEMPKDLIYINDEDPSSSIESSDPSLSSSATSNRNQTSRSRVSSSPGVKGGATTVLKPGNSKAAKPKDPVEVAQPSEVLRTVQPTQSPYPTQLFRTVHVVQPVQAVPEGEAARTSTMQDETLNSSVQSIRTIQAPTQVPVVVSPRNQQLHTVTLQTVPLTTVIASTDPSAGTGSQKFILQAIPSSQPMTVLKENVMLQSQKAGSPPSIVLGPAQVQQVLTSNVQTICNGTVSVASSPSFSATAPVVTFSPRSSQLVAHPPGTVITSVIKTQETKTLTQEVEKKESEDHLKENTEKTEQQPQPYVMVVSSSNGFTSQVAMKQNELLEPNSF
# How it was run: as §1
# EHF = biological target: T5, EHF (Homo sapiens, UniProt Q9NZC4 1-300)
# T5 sequence: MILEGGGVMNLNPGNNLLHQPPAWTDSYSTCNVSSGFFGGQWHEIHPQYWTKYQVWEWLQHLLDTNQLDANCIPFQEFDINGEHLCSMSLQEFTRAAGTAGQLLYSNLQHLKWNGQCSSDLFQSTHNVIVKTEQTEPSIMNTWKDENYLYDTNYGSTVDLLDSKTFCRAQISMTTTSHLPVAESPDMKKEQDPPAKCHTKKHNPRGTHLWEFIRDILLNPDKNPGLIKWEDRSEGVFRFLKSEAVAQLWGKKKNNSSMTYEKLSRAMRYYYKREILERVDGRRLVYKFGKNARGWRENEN
# How it was run: as §1
# SPI1 = SPI1 (Homo sapiens, UniProt P17947 1-270)
# How it was run: as §1
# SPIB = SPIB (Homo sapiens, UniProt Q01892 1-262)
# SPIB, sequence (Q01892 whole entry): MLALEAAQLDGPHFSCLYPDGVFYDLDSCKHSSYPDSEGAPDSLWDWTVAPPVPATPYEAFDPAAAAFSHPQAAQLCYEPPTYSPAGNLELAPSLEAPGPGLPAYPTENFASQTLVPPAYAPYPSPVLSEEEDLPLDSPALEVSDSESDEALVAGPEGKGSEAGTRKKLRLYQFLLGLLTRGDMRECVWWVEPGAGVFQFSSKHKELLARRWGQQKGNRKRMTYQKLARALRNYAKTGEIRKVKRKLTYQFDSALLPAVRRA
# How it was run: as §1
# ELK3 = biological target: T6, ELK3 (Homo sapiens, UniProt P41970 1-407)
# T6 sequence: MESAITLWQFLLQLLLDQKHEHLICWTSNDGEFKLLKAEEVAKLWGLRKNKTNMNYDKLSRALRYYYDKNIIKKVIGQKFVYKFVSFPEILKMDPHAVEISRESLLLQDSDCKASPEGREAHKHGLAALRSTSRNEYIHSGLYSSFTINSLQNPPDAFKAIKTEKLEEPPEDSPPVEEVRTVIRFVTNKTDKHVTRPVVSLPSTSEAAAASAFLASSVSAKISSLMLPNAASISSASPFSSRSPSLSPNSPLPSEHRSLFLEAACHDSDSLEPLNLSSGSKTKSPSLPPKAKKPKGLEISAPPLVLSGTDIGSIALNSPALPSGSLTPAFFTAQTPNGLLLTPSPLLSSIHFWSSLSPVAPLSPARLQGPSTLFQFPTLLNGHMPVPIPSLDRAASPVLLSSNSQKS
# How it was run: as §1
Sequence,binding signal (FLI1),binding signal (ELK1),binding signal (GABPA),binding signal (ERG),binding signal (ELF1),binding signal (EHF),binding signal (SPI1),binding signal (SPIB),binding signal (ELK3)
CAAAAC,"1.19 fold enrichment (6-mer frequency, TF over GST control)","1.27 fold enrichment (6-mer frequency, TF over GST control)","1.3 fold enrichment (6-mer frequency, TF over GST control)","1.23 fold enrichment (6-mer frequency, TF over GST control)","1.28 fold enrichment (6-mer frequency, TF over GST control)","1.26 fold enrichment (6-mer frequency, TF over GST control)","1.38 fold enrichment (6-mer frequency, TF over GST control)","1.23 fold enrichment (6-mer frequency, TF over GST control)","1.21 fold enrichment (6-mer frequency, TF over GST control)"
TATGTA,"1.32 fold enrichment (6-mer frequency, TF over GST control)","1.25 fold enrichment (6-mer frequency, TF over GST control)","1.29 fold enrichment (6-mer frequency, TF over GST control)","1.2 fold enrichment (6-mer frequency, TF over GST control)","1.29 fold enrichment (6-mer frequency, TF over GST control)","1.23 fold enrichment (6-mer frequency, TF over GST control)","1.3 fold enrichment (6-mer frequency, TF over GST control)","1.31 fold enrichment (6-mer frequency, TF over GST control)","1.17 fold enrichment (6-mer frequency, TF over GST control)"
GTTCTA,"1.16 fold enrichment (6-mer frequency, TF over GST control)","1.28 fold enrichment (6-mer frequency, TF over GST control)","1.22 fold enrichment (6-mer frequency, TF over GST control)","1.24 fold enrichment (6-mer frequency, TF over GST control)","1.31 fold enrichment (6-mer frequency, TF over GST control)","1.12 fold enrichment (6-mer frequency, TF over GST control)","1.12 fold enrichment (6-mer frequency, TF over GST control)","1.32 fold enrichment (6-mer frequency, TF over GST control)","1.23 fold enrichment (6-mer frequency, TF over GST control)"
TTCAGG,"1.2 fold enrichment (6-mer frequency, TF over GST control)","1.14 fold enrichment (6-mer frequency, TF over GST control)","1.15 fold enrichment (6-mer frequency, TF over GST control)","1.12 fold enrichment (6-mer frequency, TF over GST control)","1.1 fold enrichment (6-mer frequency, TF over GST control)","1.11 fold enrichment (6-mer frequency, TF over GST control)","1.22 fold enrichment (6-mer frequency, TF over GST control)","1.1 fold enrichment (6-mer frequency, TF over GST control)","1.09 fold enrichment (6-mer frequency, TF over GST control)"
AAAATA,"1.17 fold enrichment (6-mer frequency, TF over GST control)","1.12 fold enrichment (6-mer frequency, TF over GST control)","1.18 fold enrichment (6-mer frequency, TF over GST control)","1.19 fold enrichment (6-mer frequency, TF over GST control)","1.19 fold enrichment (6-mer frequency, TF over GST control)","1.13 fold enrichment (6-mer frequency, TF over GST control)","1.18 fold enrichment (6-mer frequency, TF over GST control)","1.23 fold enrichment (6-mer frequency, TF over GST control)","1.17 fold enrichment (6-mer frequency, TF over GST control)"
TTCAAC,"1.3 fold enrichment (6-mer frequency, TF over GST control)","1.31 fold enrichment (6-mer frequency, TF over GST control)","1.24 fold enrichment (6-mer frequency, TF over GST control)","1.26 fold enrichment (6-mer frequency, TF over GST control)","1.33 fold enrichment (6-mer frequency, TF over GST control)","1.32 fold enrichment (6-mer frequency, TF over GST control)","1.28 fold enrichment (6-mer frequency, TF over GST control)","1.38 fold enrichment (6-mer frequency, TF over GST control)","1.29 fold enrichment (6-mer frequency, TF over GST control)"
AATCTG,"1.48 fold enrichment (6-mer frequency, TF over GST control)","1.33 fold enrichment (6-mer frequency, TF over GST control)","1.49 fold enrichment (6-mer frequency, TF over GST control)","1.46 fold enrichment (6-mer frequency, TF over GST control)","1.48 fold enrichment (6-mer frequency, TF over GST control)","1.31 fold enrichment (6-mer frequency, TF over GST control)","1.42 fold enrichment (6-mer frequency, TF over GST control)","1.51 fold enrichment (6-mer frequency, TF over GST control)","1.34 fold enrichment (6-mer frequency, TF over GST control)"
